Compound activity (PubChem BioAssay)
This is a sample that favours compounds with a hit; in the whole collection about 2% have one here.
TDP-43 yeast inh: qHTS of TDP-43 Inhibitors. Potency, µM (titrated, usually from 46.1 µM), without a hit: top-dose growth rescue (activation), most hits filed as activators. TDP-43 expressing yeast growth rescue, BacTiter-Glo, 24 h. hit rate 1.8% among 410,000; further: potency means the concentration at half of the fitted maximal effect; % of control where 0% means no effect; nearly all actives have a fitted effect of over 50% in size
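Yeast expressing TDP-43 (pregrown in raffinose, seeded at OD600=0.02 in galactose medium) exposed to compounds 24 hr at 30 deg C. Growth read by BacTiter-Glo luminescence; rescue of toxicity appears as increased signal.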
GRP78 ERSR act: qHTS for Inducers of the Endoplasmic Reticulum Stress Response (ERSR) in Human Glioma: qHTS | hit rate 0.02% among 420,000 | Potency, µM, inactives show at the top dose activation, actives largely listed as activators | U87-MG GRP78 promoter luciferase reporter, 16 h; further: potency means the concentration at half of the fitted maximal effect; series mostly up to about 76 µM; % of control where 0% means no effect; nearly all actives have a fitted effect of over 35% in size
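Stably transfected U87-MG human glioma cells carrying a GRP78-based luminescent sensor were seeded at 1000 cells/well, pin-dosed with compounds and incubated 16 h. Luciferase reagent was then added, and end-point luminescence was read after 10 min at room temperature.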
FUS suppressor: qHTS for Suppressors of FUS Proteinopathy: Primary screen using FUS-linked yeast assay; hit rate 0.24% among 390,000; Potency, µM (doses to about 76.6 µM), most hits filed as activators; S. cerevisiae FUS-expressing, growth rescue, OD600, 24 h;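 further: potency means the concentration at half of the fitted maximal effect; plate controls were DMSO vehicle for no effect and reference control for full effect; nearly all actives have a fitted effect of over 55% in size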
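Absorbance at 600 nm, taken 24hr after compound addition, measured rescue of FUS-yeast growth at 30C. Induction used 2% galactose with seeding at OD 0.005. Controls: CP55940 from 92uM final, DMSO only.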
MBNL1 CUG block: qHTS Assay for Inhibitors of MBNL1-poly(CUG) RNA binding. Muscleblind-like protein 1 (Homo sapiens), Q9NR56. TR-FRET MBNL1-His/biotin-(CUG)12 binding, 665/545 ratio. Potency, µM (series often up to 57.5 µM), for the others: at the top dose activity change, negative = inhibition, hits mostly inhibitors. hit rate 0.036% among 280,000; active means well fitted inhibition curve with a large enough effect in the signal ratio, with a control signal flat, not every such curve was filed as active; inconclusive means small, poorly fitted or top-dose-only effect, or effect the other way, or a change in a side signal; inactive means no such curve, though single readings can be large or run the other way; the % refers to the signal ratio; further: potency means the concentration at half of the fitted maximal effect; on the % scale 0 is the no-effect control and ±100 the full control effect
Target sequence (Q9NR56 whole entry, looked up): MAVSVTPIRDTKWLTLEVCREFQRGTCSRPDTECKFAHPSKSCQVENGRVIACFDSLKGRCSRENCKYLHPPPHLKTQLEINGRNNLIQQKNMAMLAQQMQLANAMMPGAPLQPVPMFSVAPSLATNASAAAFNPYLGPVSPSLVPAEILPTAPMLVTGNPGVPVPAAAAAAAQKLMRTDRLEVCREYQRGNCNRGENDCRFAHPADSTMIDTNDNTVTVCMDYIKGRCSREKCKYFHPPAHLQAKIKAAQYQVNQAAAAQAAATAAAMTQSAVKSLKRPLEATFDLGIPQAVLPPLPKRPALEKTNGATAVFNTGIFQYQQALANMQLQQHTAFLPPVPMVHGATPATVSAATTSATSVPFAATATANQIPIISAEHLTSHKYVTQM
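His-tagged MBNL1 binding to biotinylated (CUG)12 RNA was measured by TR-FRET using terbium anti-His antibody (0.055 ng/ul final) and streptavidin-XL665 (5 nM final). Compounds were titrated 92 nM to 58 uM; 60 min at room temperature.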
Abeta rescue: qHTS for compounds that reverse cellular toxicity of Amyloid beta (A-beta) peptide in yeast: Primary Screen | yeast expressing A-beta42, growth rescue, OD600, 48 h; response scale: 0% DMSO, 100% iron-clioquinol control | Potency, µM (series often up to 46.1 µM), most hits filed as activators | hit rate 0.063% among 410,000 | AID 1347071, 2019; further: potency means the concentration at half of the fitted maximal effect; nearly all actives have a fitted effect of over 55% in size
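Yeast A-beta toxicity model in growth medium with pinned compounds, 48 h at 30 C; growth read as absorbance at 600 nm. Normalized to FeCl3/clioquinol equimolar mix (positive) and DMSO (negative).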
aSyn rescue: qHTS of alpha-syn Inhibitors; hit rate 0.14% among 370,000; Potency, µM (top dose mostly 46.1 µM), for inactives: at the highest dose growth rescue (activation), hits mostly activators; Yeast expressing alpha-synuclein, growth rescue, BacTiter-Glo, 24 h; AID 652106, 2013; further: potency means the concentration at half of the fitted maximal effect; % of control where 0% means no effect; nearly all actives have a fitted effect of over 65% in size
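Readout is rescue of growth in alpha-synuclein-expressing yeast, so inhibitors of toxicity appear as activators. Growth after 24 hr at 30 deg C in galactose medium is quantified by luminescence.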
MBNL1 TRFRET: qHTS Assay for Inhibitors of MBNL1-poly(CUG) RNA binding: Initial hit validation from the primary screen. Potency, µM (titrated, usually from 57.6 µM), for inactives: at the highest dose activity change, negative = inhibition, usual class: inhibitors. TR-FRET MBNL1-His / biotin-(CUG)12 binding, 60 min. shares compounds with MBNL1 CUG block. AID 493199, 2011. hit rate 50% among 140
MBNL1-CUG Alpha: qHTS Assay for Inhibitors of MBNL1-poly(CUG) RNA binding: Initial hit validation in AlphaScreen assay for MBNL1-(CUG)12 binding; AlphaScreen MBNL1-His / biotin-(CUG)12 binding; shares compounds with MBNL1 CUG block; hit rate 30% among 140; Potency, µM (highest dose often 57.7 µM), without a hit: at the highest dose activity, negative = inhibition, usual class: inhibitors
MBNL1 HTRF CS: qHTS Assay for Inhibitors of MBNL1-poly(CUG) RNA binding: Counterscreen HTRF assay; His-Menin/biotin-MLL peptide TR-FRET counterscreen; Potency, µM (highest dose often 57.6 µM), for the others: at the top dose activity, negative = inhibition, usual class: inhibitors; shares compounds with MBNL1 CUG block; hit rate 20% among 120; AID 651843, 2012
* = called active by the depositor; i = inactive; u = inconclusive; x = no result given; ! = not active in a repeat; [ ] = dose if it differs, or a comment. Unless noted, the call rests on the fitted dose curve; in most records, active means well fitted curve in the direction sought with a large enough effect; inconclusive means small, poorly fitted or top-dose-only effect, or another doubt; inactive means no such curve, though single readings can be large; an effect the other way counts as inactive or inconclusive.

SMILES	TDP-43 yeast inh	GRP78 ERSR act	FUS suppressor	MBNL1 CUG block	Abeta rescue	aSyn rescue	others
Oc1ccc(/C=N/Nc2nccnc2Cl)c(O)c1	14%	0%	x	u	i	11µM*	MBNL1 TRFRET=u;MBNL1-CUG Alpha=6.5µM*;MBNL1 HTRF CS=17%
CCC(C)C(C(=O)OCC[N+](C)(CC)CC)c1ccccc1 (configuration not stated)	x	-4%	x	x	x	x
Clc1cccc(NCc2nnc(SCc3ccccc3)o2)c1	0%	6%	i	14%	i	5%
C/C1=C2N=C(/C=C3N=C(/C(C)=C4\[N-][C@@](C)([C@@H]5N=C1[C@](C)(CCC(=O)NCC(C)OP(=O)(O)O[C@H]1[C@@H](O)[C@@H](n6cnc7cc(C)c(C)cc76)O[C@@H]1CO)[C@H]5CC(N)=O)[C@@](C)(CC(N)=O)[C@@H]4CCC(N)=O)[C@@](C)(CC(N)=O)[C@@H]\3CCC(N)=O)C(C)(C)[C@@H]/2CCC(N)=O.CC(=O)O.[Co] (some centres not stated)	x	x	x	x	x	x	MBNL1 HTRF CS=94%
CCCS(=O)(=O)NCCc1cc2c(C)ccc(C)c2[nH]c1=O	4.5µM*	-3%	i	-2%	i	2%
COc1ccc(/C=N/Nc2nccnc2Cl)cc1	-14%	-10%	i	u	i	-7%	MBNL1 TRFRET=u;MBNL1-CUG Alpha=-13%;MBNL1 HTRF CS=18%
COCc1cccc(-c2csc(C(C)(O)c3cccc(F)c3)n2)c1 (configuration not stated)	35µM*	-1%	i	x	i	-6%
O=C(c1ccncc1)N1CCC2(CCC(CNC(=O)C3(N4CCOCC4)CCCCC3)O2)CC1 (configuration not stated)	x	-4%	x	x	x	x
C#C[C@@]1(OC(C)=O)CC[C@H]2[C@@H]3CCC4=CC(=O)CC[C@@H]4[C@H]3CC[C@@]21C	x	-2%	x	x	x	x
CCCC(=O)OC12CCCN(C1)/C(=C/c1ccc(Cl)cc1)C2 (configuration not stated)	x	x	i	x	x	x
COc1ccc(CN(C)C(=O)CCl)cc1	18%	-2%	i	x	i	-1%
N[C@H](C(=O)Nc1ccc(Cl)cc1C(=O)c1ccc[nH]1)c1ccccc1	x	x	i	x	x	x
COc1cccc(/C=N/Nc2nccnc2Cl)c1O	u	-14%	i	u	u	-20%	MBNL1 TRFRET=u;MBNL1-CUG Alpha=3.7µM*;MBNL1 HTRF CS=26%
Cc1ccc(NC(=O)CSc2ncc(S(=O)(=O)c3ccccc3)c(=O)[nH]2)cc1C	10%	-1%	x	25µM*	i	0%	MBNL1 TRFRET=u;MBNL1-CUG Alpha=u;MBNL1 HTRF CS=6%
COc1ccccc1C(=O)N(Cc1cc2cccc(C)c2nc1N1CCC(O)CC1)C1CC1	x	-3%	x	x	x	x
Cc1ccc(-c2nc(CCNC(=O)c3ccco3)cs2)cc1	12%	3%	x	x	i	-8%
O=c1[nH]c(=O)n(C(c2ccccc2)(c2ccccc2)c2ccccc2)cc1N(CCO)CCO	20µM*	-1%	x	x	i	18%
N#Cc1cc(N)ccc1Sc1ccc(Cl)cc1	16µM*	-3%	i	2%	i[9.22 µM]	18%
Cn1c(=O)c2c(ncn2CCO)n(C)c1=O	0%	0%	i	1%	i	-2%	MBNL1 TRFRET=1%;MBNL1-CUG Alpha=0%;MBNL1 HTRF CS=2%
COc1ccc(NC(=O)NC(C(F)(F)F)C(F)(F)F)cc1	-8%	2%	i	32µM*	i[9.22 µM]	1%	MBNL1 TRFRET=u;MBNL1-CUG Alpha=-2%;MBNL1 HTRF CS=u
O=C(/C=N/O)Nc1ccc2sc3ccccc3c2c1	7.9µM*	4%	i	u	i	0%
COc1cc2ncc(S(=O)(=O)c3ccccc3)c(N3CCC4(CC3)OCCO4)c2cc1OC	u	0%	i	-2%	i	0%
COc1ccc(CN2CCN(c3cccc(C)c3C)CC2)cc1OC	-2%	0%	i	25µM*	i	x	MBNL1 TRFRET=16µM*;MBNL1-CUG Alpha=-26%;MBNL1 HTRF CS=u
c1ccc(CNc2ncnc3sccc23)cc1	u	5%	i	2%	i	-23%
CN(C)c1ccc(C(=O)OCc2cc(=O)n3ccsc3n2)cc1	u	3%	i	x	i	1%
SMILES	TDP-43 yeast inh	GRP78 ERSR act	FUS suppressor	MBNL1 CUG block	Abeta rescue	aSyn rescue	others
Cc1ccccc1N1CCN(C(=O)C2CCC(=O)N(C3CCCC3)C2)CC1 (configuration not stated)	-3%	-3%	i	-4%	i	0%
COc1ccc(NC(=O)Nn2cnnc2)cc1OC	-2%	-7%	i	40µM*	i	-10%	MBNL1 TRFRET=26µM*;MBNL1-CUG Alpha=-3%;MBNL1 HTRF CS=u
COc1ccc(-c2cc(C(=O)N(C3CCCCC3)C3CCCCC3)no2)cc1	x	x	i	x	x	x
OC1(c2ccc(Cl)cc2)CCN(Cc2cn[nH]c2-c2ccccc2)CC1	-2%[1.82 µM]	-4%	i	10µM*	i	5%	MBNL1 TRFRET=41µM*;MBNL1-CUG Alpha=-10%;MBNL1 HTRF CS=-12%
COc1ccc(CCNC(=O)C2CC(=O)N(c3ccccc3)C2)cc1OC (configuration not stated)	5%	-4%	i	11%	i	1%	MBNL1 TRFRET=-5%;MBNL1-CUG Alpha=-2%;MBNL1 HTRF CS=1%
Cc1ccc(F)cc1C(=O)N(Cc1ccccn1)CC1CCCO1 (configuration not stated)	x	x	i	x	x	x
C/C1=C2/[N-]C(C(CC(N)=O)[C@@]2(C)CCC(=O)NCC(C)OP(=O)([O-])O[C@H]2[C@@H](O)[C@@H](n3cnc4cc(C)c(C)cc43)O[C@@H]2CO)[C@]2(C)N=C(/C(C)=C3N=C(/C=C4N=C1C(CCC(N)=O)C\4(C)C)[C@@H](CCC(N)=O)[C@]\3(C)CC(N)=O)[C@@H](CCC(N)=O)[C@]2(C)CC(N)=O.CC(=O)O.[Co] (some centres not stated)	x	-12%	x	x	x	x	MBNL1 TRFRET=8.2µM*;MBNL1-CUG Alpha=2.6µM*
COc1ccc(C(=O)O/N=C2\C(=O)N(C)c3ccccc32)cc1	4µM*	-6%	i	x	x	5.6µM*
Cc1c(C(=O)N2CCOc3ccc(Cl)cc3C2)sc2ncnc(NCCc3ccccn3)c12	x	-3%	x	x	x	x
